Assay results as given in PubChem BioAssay (NCI).
Compounds without any hit were thinned out: in the full panel of roughly 79,000, 15% have a hit. Cut-off read from the data, not from the text of the source: active = growth inhibition above about 70%; inactive = the rest.

How the values were obtained:
[1] = NCI Yeast Anticancer Drug Screen. Data for the rad50 strain (AID 155);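 note: 0% = growth of vehicle-only cultures of the same strain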; conditions: S. cerevisiae rad50 strain growth inhibition; at 50.0 µM; hits give high values
Method in brief: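 Growth of the mutant yeast was measured after compound exposure and referenced to vehicle-treated cultures.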

[2] = NCI Yeast Anticancer Drug Screen. Data for the mec2-1 strain (AID 157); conditions: S. cerevisiae mec2-1 strain, at 50.0 µM, hits give high values
Method in brief: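 Compounds were applied to mec2-1 yeast cells. Their growth was then compared with that of vehicle-treated cultures to give growth inhibition.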

[3] = NCI Yeast Anticancer Drug Screen. Data for the sgs1 mgt1 strain (AID 161);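 note: 0% = growth of cultures given vehicle only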; conditions: S. cerevisiae sgs1 mgt1 strain, at 50.0 µM, hits give high values
Method in brief: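 Compounds are added to genetically altered yeast, and growth is compared with cultures given vehicle alone to give percent inhibition.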

[4] = NCI Yeast Anticancer Drug Screen. Data for the cln2 rad14 strain (AID 165);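 note: 0% = growth equal to vehicle treated cultures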; conditions: S. cerevisiae cln2 rad14 strain, at 50.0 µM, hits give high values
Method in brief: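 Strain: cln2 rad14 yeast, altered in cell cycle control and DNA damage repair. Read-out: growth inhibition vs vehicle.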

[5] = NCI Yeast Anticancer Drug Screen. Data for the bub3 strain (AID 167); conditions: S. cerevisiae bub3 mutant strain, at 50.0 µM, hits give high values
Method in brief: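 Whole-cell yeast assay. The mutant strain was incubated with compounds, and growth inhibition was determined by comparison with vehicle-treated cells.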

[6] = NCI Yeast Anticancer Drug Screen. Data for the mlh1 rad18 strain (AID 175); conditions: S. cerevisiae mlh1 rad18 strain growth inhibition; at 50.0 µM; hits give high values
Method in brief: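 A repair-deficient yeast strain is exposed to test compound, and growth is scored relative to vehicle-treated controls.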

Measured: growth inhibition

COc1c(OC(C)=O)c(Cl)cc(C=O)c1[N+](=O)[O-]
inactive: [1] 47.1% | [2] 28.7% | [3] 30.1% | [4] 22.1% | [5] 22% | [6] 62.5%

CC1C(c2ccccc2O)c2cc3c(cc2OC1N1CCCC1)OCO3 (stereo unspecified)
inactive: [1] 45.9% | [2] 38.8% | [3] 58.5% | [4] 59.6% | [5] 47.4% | [6] 58.3%

CC(O)CN1CCN(CC(C)O)C(C)C1 (stereo unspecified)
inactive: [1] -10.1% | [2] 1.65% | [3] 0% | [4] 1.35% | [5] -7.2% | [6] 4.75%

CC1(C)CC(=O)C2=C(C1)NC1=C(C2)C(=O)CC(C)(C)C1
inactive: [1] -15.4% | [2] -5.7% | [3] -22.4% | [4] 19.9% | [5] 7.6% | [6] 12.8%

CC(=O)NCCCOc1ccc(N)cc1
inactive: [1] -3.7% | [2] 4.05% | [3] -0.4% | [4] -27.1% | [5] -2.3% | [6] -11.9%

CC1(C)CC(=O)C(N=Nc2ccccc2)=C(O)C1
inactive: [1] 0.7% | [2] 2.3% | [3] -2.55% | [4] -49.4% | [5] 24.2% | [6] -0.75%

Nc1cc(C(=O)O)cc2ccccc12
inactive: [1] 14.8% | [2] -5.35% | [3] 0.1% | [4] -7.95% | [5] -2.95% | [6] 26.6%

CCCCCOc1nc2c(c(=O)n(C)c(=O)n2C)n1C
inactive: [1] -0.4% | [2] -2.55% | [3] 4.65% | [4] -17.6% | [5] 3.45% | [6] 0.85%

Cn1c(=O)c2c(nc(/N=C/c3ccncc3)n2C)n(C)c1=O
inactive: [1] -3.35% | [2] -5.95% | [3] -5.9% | [4] -75.7% | [5] -16.8% | [6] -2.85%

CC(=O)n1nc(Cl)c2cccnc2c1=O
inactive: [1] 11.8% | [2] -1.1% | [3] 4.3% | [4] 1.55% | [5] -0.4% | [6] 8.85%

C1CCN(c2nn[nH]n2)CC1
inactive: [1] 4.05% | [2] -2% | [3] 3.75% | [4] -10.3% | [5] 12.4% | [6] 0.4%

c1csc(C(NC2=NCCO2)C2CC2)c1 (stereo unspecified)
inactive: [1] -32.9% | [2] -11.2% | [3] -22.9% | [4] -25.1% | [5] -27.5% | [6] 41.8%

CC(=O)OCC1OC(OC(C)=O)C(NC(=O)C[NH-])C(OC(C)=O)C1OC(C)=O.CC(=O)OCC1OC(OC(C)=O)C(NC(=O)C[NH-])C(OC(C)=O)C1OC(C)=O.[Cl][Pt+2][Cl] (stereo unspecified)
inactive: [1] -2.75% | [2] -19.4% | [3] -5.85% | [4] -42.9% | [5] 1.7% | [6] 21.9%

CC(C)N(CC(=O)NC(=O)c1ccccc1)Cc1ccccc1
inactive: [1] 3.5% | [2] -8.4% | [3] -1.95% | [4] -30.1% | [5] -1.5% | [6] -11.7%

CCC1=NS(=O)(=O)c2c(ncn2C)N1
inactive: [1] 11% | [2] 8.55% | [3] -5.6% | [4] 11.3% | [5] 0.15% | [6] 1.35%

N#Cc1ccc([N+](=O)[O-])n1CCO
inactive: [1] 9.7% | [2] 8.7% | [3] 35% | [4] -0.05% | [5] 15.6% | [6] 19.3%

COc1cccc2c1C(=N)c1c(O)c3c(c(O)c1C2=O)C[C@@](O)(C(=O)CO)C[C@@H]3OC1CC(N)C(O)C(C)O1 (stereo partly specified)
inactive: [1] 55.4% | [2] 23.2% | [3] -8.7% | [4] 22.4% | [5] -16.9% | [6] -13.9%

CCOP(=O)(OCC)C([O][Sb]([O]CC(C)Cl)[O]CC(C)Cl)c1ccc(OC)cc1 (stereo unspecified)
inactive: [1] -41.9% | [2] -4.85% | [3] -10.9% | [4] -2.45% | [5] 2.05% | [6] -18.6%

N#CC(c1ccc(Cl)cc1)c1ccc(N(CCO)CCO)cc1 (stereo unspecified)
inactive: [1] 9.4% | [2] 1.25% | [3] 2.75% | [4] 5.85% | [5] -12.1% | [6] 13.8%

CC(CC(=O)Nc1ccc(NC(=O)CC(C)N=NC(N)=S)cc1)N=NC(N)=S (stereo unspecified)
inactive: [1] 30.6% | [2] 3.95% | [3] -5.35% | [4] -27.2% | [5] 1.75% | [6] 14%

CCCCC(CC)CSCCOC(C)OCCSCC(CC)CCCC (stereo unspecified)
inactive: [1] 34.3% | [2] 2.25% | [3] 25.6% | [4] 39.9% | [5] 6.6% | [6] 27.9%

COc1cccc2c(Nc3ccc(S(=O)(=O)Nc4ncccn4)cc3)c3ccc([N+](=O)[O-])cc3nc12
inactive: [1] 59.8% | [2] 12.1% | [3] 29.2% | [4] 11.2% | [5] 32.2% | [6] 16.2%

COc1cccc2c1OC(=O)C(S(=O)(=O)c1ccccc1)C2 (stereo unspecified)
inactive: [1] -7.8% | [2] -3.95% | [3] 5.5% | [4] -37.5% | [5] -7.25% | [6] -3.65%

CCc1ccccc1NC(=O)Nc1ccc(C(=O)O)c(O)c1
inactive: [1] 33.6% | [2] 10.2% | [3] 27.4% | [4] 21.4% | [5] 29.8% | [6] 26.4%

CC(C)CC(=O)OC1CCCCC1C1CCCCC1 (stereo unspecified)
inactive: [1] -2.1% | [2] -6.35% | [3] 12.3% | [4] 7.25% | [5] 13.4% | [6] -4%

Cc1c(O)c2ccccc2n(C)c1=O
inactive: [1] -9.45% | [2] -12.4% | [3] -15.7% | [4] -6.1% | [5] 3.85% | [6] -6.8%

Cc1ccccc1C(=O)c1ccc2ccccc2c1
inactive: [1] 11.4% | [2] 26.2% | [3] 28.2% | [4] 9.35% | [5] 9.3% | [6] 25.4%

CCNc1nc2ccccc2nc1NCC
inactive: [1] -18.1% | [2] -5.6% | [3] 1.45% | [4] 16.1% | [5] -13.3% | [6] 3.15%

C/C=C/c1cc(C)cc(C)c1OC(C)CC (stereo unspecified)
inactive: [1] -2.45% | [2] -9.75% | [3] 11.4% | [4] -34.5% | [5] -17.9% | [6] 10.1%

CCOC(=O)c1ccc([N+](=O)[O-])cc1
inactive: [1] -9.55% | [2] -12% | [3] -17.4% | [4] -29.2% | [5] -18.6% | [6] 21.1%

Cc1cc(S(=O)(=O)Nc2n[nH]c(Nc3ccc(Cl)cc3)n2)c(S)cc1Cl
inactive: [1] -8.1% | [2] -14.9% | [3] 6.7% | [4] 7.05% | [5] 0.35% | [6] 17.4%

O=C(Oc1ccc(-c2ccccc2)cc1)c1cccc([N+](=O)[O-])c1
inactive: [1] -10.1% | [2] -4.5% | [3] 7.1% | [4] -11.4% | [5] 27.5% | [6] 0.2%

CC(C)[C@@H]1C=C(c2ccccc2)c2ccccc2C1C(C#N)(C#N)C(C)C (stereo partly specified)
inactive: [1] -30.2% | [2] -33.5% | [3] -10.3% | [4] -8.4% | [5] -12.9% | [6] -14.1%

[N-]=[N+]=CC(=O)C1OC1c1ccc(Br)cc1 (stereo unspecified)
inactive: [1] 11.8% | [2] 15.3% | [3] 22.9% | [4] 24.4% | [5] -0.25% | [6] 33.1%

CC(=O)NC1c2ccccc2Oc2c(C)cccc21 (stereo unspecified)
inactive: [1] -8.8% | [2] 0.85% | [3] 1.7% | [4] -15.9% | [5] 2.75% | [6] 2.6%

CC(N(C)Cc1ccccc1)C(C)(O)c1ccccc1 (stereo unspecified)
inactive: [1] -10.4% | [2] 6.55% | [3] 7.75% | [4] -24.9% | [5] 51% | [6] 30.8%

Cc1cccc(C)n1
inactive: [1] -1.85% | [2] -22.1% | [3] -3.15% | [4] -1.85% | [5] -6.55% | [6] -21.4%

CN1COc2c3c(c4ccccc4c2C1)CN(C)CO3
inactive: [1] 7.1% | [2] 2.35% | [3] 1.2% | [4] -16.9% | [5] 6.35% | [6] -0.3%

COC(=O)c1nnn(-c2c(C)cccc2C(C)C)c1C(=O)c1ccccc1
inactive: [1] 6% | [2] -2.45% | [3] -2.15% | [4] -7.6% | [5] -23.8% | [6] 24.1%

Nc1ccccc1C(=O)CCc1c[nH]c2ccccc12
inactive: [1] 5.05% | [2] 9.05% | [3] 7.6% | [4] -42.4% | [5] -12.1% | [6] 12.3%

CC(c1ccccc1)N1COc2cc3c(cc2C1)CN(C(C)c1ccccc1)CO3 (stereo unspecified)
inactive: [1] -11.8% | [2] 0.4% | [3] -6.8% | [4] -28.3% | [5] -1.3% | [6] 6.7%
